Data published in PubChem BioAssay AID602393 (Broad Institute, 2012).
The campaign covered roughly 350,000 compounds. About 7,000 (2%) were called active. This excerpt belongs to a sample that is enriched for actives. A number with no mark means an inactive call. No stated cut-off is given here; in the data, active means activation above about 40%; inconclusive means no clear call, values can overlap the other calls; inactive means below that.

Test: raisers of Bmi1 knock-in reporter signal – mouse ES cells, Bmi1 luciferase knock-in, single point, esBAF inhibitor project, primary screen (AID 602393);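 further: 0% = median of the plate's neutral control wells and 100% = double that signal; a rise in the Bmi1 reporter signal indicates esBAF inhibition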
Settings: 24 h, at 12.5 µM, stronger effect = higher value, 100% = twice the neutral-well signal

| Compound | reporter increase |
| --- | --- |
| O=C(Nc1cccc2ccccc12)c1onc2c1CCCC2 | 68.2% (active) |
| C[C@H](CO)N1C[C@H](C)[C@H](CN(C)C(=O)Nc2ccc(C(F)(F)F)cc2)Oc2ccc(NS(=O)(=O)c3ccccc3)cc2CC1=O | -4.41% |
| O=C(C[C@@H]1CC[C@H]2NC[C@H](O)COC[C@@H]2O1)NCCN1CCCCC1 | 6.52% |
| O=C(Cc1ccc(Cl)cc1)c1ccccc1 | 61.9% (active) |
| Cn1c(SCC(=O)Nc2nccs2)nnc1-c1cccnc1 | -5.27% |
| COc1ccccc1-c1c(C)nn2c(C)c(C(C)=O)cnc12 | -4.24% |
| COc1cccc(C(=O)Nc2nc3ccc(S(C)(=O)=O)cc3s2)c1 | 50.7% (active) |
| O=C(C[C@@H]1C[C@@H]2c3cc(NC(=O)C4CCOCC4)ccc3O[C@@H]2[C@H](CO)O1)NCc1ccncc1 | -0.887% |
| Nc1ncc(-c2cc3ccccc3oc2=O)s1 | 47.3% (active) |
| C[C@H](CO)N1C[C@H](C)[C@@H](CN(C)C(=O)c2ccncc2)Oc2cc(C3=CCCCC3)ccc2S1(=O)=O | 2.87% |
| Cc1ccc(/C=N/NC(=O)c2sccc2OCc2ccc(F)cc2)cc1 | 53.7% (active) |
| Nc1nnnn1/N=C/c1cccs1 | 2.23% |
| Oc1ccc(-n2nnnc2SCc2c(F)cccc2Cl)cc1 | -6.31% |
| COc1ccc(C(=O)Nc2sc(C)c(C)c2CN2CCOCC2)cc1 | 98.6% (active) |
| CNS(=O)(=O)c1ccc(NC(=O)Nc2ccc3c(c2)OCO3)cc1 | 52.5% (active) |
| O=C(CNC(=O)c1ccco1)NNC(=O)c1ccc(Br)cc1 | -0.872% |
| C[C@H](CO)N1C[C@H](C)[C@H](CN(C)Cc2ccc(C(F)(F)F)cc2)Oc2ccc(NC(=O)CCCCCC(=O)Nc3ccccc3N)cc2CC1=O | -12.1% |
| Clc1cccc(Cc2c(-c3cccc(Cl)c3)nc3ccc(Cl)cn23)c1 | 35.2% |
| CC(C)(c1ccccc1)c1ccc(OCCN2CCCC2)cc1 | -18.8% |
| COc1ccc(NC(=O)N(C)C[C@@H]2Oc3c(NC(=O)C4CCOCC4)cccc3C(=O)N([C@H](C)CO)C[C@@H]2C)cc1 | 1.63% |
| Cc1c(C(=O)NCC2CCCO2)sc2nc(-c3ccccc3)cn12 (stereo not given) | 63.8% (active) |
| Cc1nc(-c2ccccc2)sc1-c1nnc(C2CC2)o1 | 76.8% (active) |
| Cn1c(CNc2nc(-c3ccccc3)cs2)nnc1SCC(=O)c1ccccc1 | 6.92% |
| O=C(C1CCC(=O)N(C2CC2)C1)N1CCN(c2ccc(Cl)cc2)CC1 (stereo not given) | -7.88% |
| NS(=O)(=O)c1ccc2nc(NC(=O)C3=COCCO3)sc2c1 | -2.59% |

| Compound | reporter increase |
| --- | --- |
| CCc1ccc(NC(=O)Cn2ncn3c(cc4ccccc43)c2=O)cc1 | -6.55% |
| CCCN(C)C[C@H]1Oc2ncc(-c3cccnc3)cc2C(=O)N([C@@H](C)CO)C[C@@H]1C | 5.67% |
| O=C(C[C@@H]1CC[C@H](NC(=O)C2CC2)[C@@H](CO)O1)NCc1ccncc1 | -3.99% |
| CO[C@H]1CN(C)C(=O)c2cc(NS(=O)(=O)c3ccccc3C)ccc2OC[C@@H](C)NC[C@@H]1C | 1.69% |
| COCC#Cc1cnc2c(c1)C(=O)N([C@@H](C)CO)C[C@@H](C)[C@@H](CN(C)C(=O)c1cccnc1)O2 | 3.33% |
| COc1ccc(NS(=O)(=O)c2ccc3oc(SCC(N)=O)nc3c2)cc1 | 4.52% |
| O=C(NC1CCCCC1)[C@@H]1[C@@H](CO)[C@@H]2Cn3c(cccc3=O)[C@@H]2N1C(=O)CC1CC1 | 0.341% |
| CCN1[C@@H]2Cn3c(ccc(C4=CCCCC4)c3=O)[C@H]1[C@@H](C(=O)N1CCCCC1)[C@@H]2CO | -1.1% |
| O=C(NCCCN1CCOCC1)c1cc(-c2ccccc2F)no1 | 19.6% |
| CCCc1nc(-c2cc3cc(C)ccc3[nH]c2=O)no1 | -1.25% |
| COC(=O)c1ccc(/C=C/c2c(-c3ccc(OC)cc3)sc3ccccc23)cc1 | 0.121% |
| O=S(=O)(Nc1ncnc2sccc12)c1cccc(F)c1 | -8.41% |
| CCOC(=O)c1cn(CC(=O)Nc2ccc(C(C)C)cc2)nn1 | -4.55% |
| C[C@H](NC(=O)C[C@@H]1CC[C@@H]2[C@H](COC[C@@H](O)CN2C(=O)Nc2cc(Cl)cc(Cl)c2)O1)c1ccccc1 | -3.61% |
| C[C@@H]1CN([C@@H](C)CO)C(=O)CCCn2cc(nn2)CO[C@@H]1CN(C)C(=O)c1ccncc1 | -3.8% |
| CC(C)NC(=O)N(C)C[C@@H]1Oc2ncc(C#CC3CC3)cc2C(=O)N([C@@H](C)CO)C[C@H]1C | 5.43% |
| CC(C)NC(=O)N(C)C[C@@H]1OCc2ccccc2-c2c(n(C)c3ccccc23)C(=O)N([C@@H](C)CO)C[C@H]1C | -0.481% |
| C[C@@H](O)C#Cc1cnc2c(c1)C(=O)N([C@@H](C)CO)C[C@H](C)[C@@H](CN(C)CC1CCCCC1)O2 | -1.99% |
| C[C@H](CO)N1C[C@H](C)[C@H](CN(C)S(=O)(=O)c2cn(C)cn2)Oc2c(NC(=O)C3CCOCC3)cccc2C1=O | -1.13% |
| COC(=O)CCc1sc(Nc2ccc(Br)cc2)nc1-c1ccc(OC)cc1 | 3.71% |
| O=C(Nc1ccc2c(c1)OCCO2)C(C1CC1)N1CCC(Cc2ccccc2)CC1 (stereo not given) | -12.5% |
| CCOc1ccc(C(=O)Nc2c3c(nn2-c2ccccc2)CS(=O)(=O)C3)cc1 | -0.973% |
| CCCNC(=O)N1C[C@@H](C)[C@@H](OC)CN(C)C(=O)c2ccc(NC(=O)CCC)cc2OC[C@H]1C | -1.55% |
| O=C(Nc1cccc(F)c1)NC1CCCc2ccccc21 (stereo not given) | -6.65% |
| O=C(NNC(=O)c1ccco1)Nc1ccccc1 | 0.317% |
